Screening results (PubChem)
A selection: hits, their analogues and other compounds. The true share with any hit is near 4.1%.
NSD2 HMT inh – NSD2 histone methyltransferase inhibitors, primary screen, biochemical, AlphaScreen, single concentration, set 2 | Histone-lysine N-methyltransferase NSD2 (Homo sapiens), O96028 | NSD2 peptide methylation, 120 min | inhibition, % at 12.5 µM | hit rate 0.54% among 310,000 | AID 743445, 2014; in the data active = inhibition above about 50%
CASP6 VEID inh – human caspase-6 inhibitors, primary screen, biochemical, VEID-R110 fluorescence, single point, set 2 | P55212 | purified caspase-6, Z-VEID-R110 cleavage fluorescence | inhibition, % at 12.5 µM | hit rate 0.53% among 350,000;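 active = mean inhibition across replicates at least about 35%, with every replicate also reaching that limit, limit read from the data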;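 note: 0% = median of neutral control wells and 100% = no fluorescence left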
ALR inh – inhibitors of human ALR sulfhydryl oxidase, primary screen, biochemical, H2O2 detection, HRP-luminol luminescence, single point; purified ALR, DTT oxidation; FAD-linked sulfhydryl oxidase ALR (Homo sapiens), P55789; hit rate 3.8% among 290,000; AID 485317, 2010; inhibition, % (no concentration beside the values);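 active = mean replicate inhibition above about 79%, with every replicate also reaching it, limit read from the data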
Env fusion inh – inhibitors of HIV-1 Env-driven cell-cell fusion, primary screen, HeLa-JRFL effector, CEM21 target cells, luciferase; inhibition, % at 12.3 µM; hit rate 1.1% among 360,000;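 active = mean replicate inhibition score of at least 50 and every replicate individually at or above 50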;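 note: 0% = plate neutral controls and 100% = maraviroc near 300 nM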
F508del corr – F508del CFTR correction, initial screen, CFBE line, single point; CFBE cells, YFP halide quenching; stimulated with forskolin plus potentiator P3; % fluorescence drop versus neutral controls; activity (quench increase), % at 7.58 µM; hit rate 0.36% among 350,000; AID 720511, 2013;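 active = mean added fluorescence quench of at least 8% versus neutral control, with both replicates also reaching 8%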;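 note: cells transiently co-express mutant CFTR-F508del with the halide-sensitive YFP; corrector assay measuring rescue of mutant channel to the surface after 24 h compound exposure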
PglD inh – C. jejuni PglD acetyltransferase inhibitors, primary screen, biochemical, DTNB colorimetric, single point; UDP-N-acetylbacillosamine N-acetyltransferase PglD (Campylobacter jejuni); purified PglD enzyme, DTNB colorimetric CoA detection; inhibition, % at 12.5 µM; hit rate 0.098% among 360,000; AID 602405, 2012; in the data active = inhibition above about 16%, passing the limit was not always enough
Alpha artifact – AlphaScreen signal interference with preloaded methylated product, dose response, artefact control for NSD2 inhibitor project, biochemical, cherry-picked samples | shares compounds with NSD2 HMT inh | AlphaScreen artifact counterscreen, preloaded methylated H4 peptide | AC35, µM (top dose mostly 10 µM), without a hit: at the highest dose activity change, negative = signal loss | hit rate 9.4% among 1,500; call rule not given here
An asterisk follows results filed as active; x = no result given; [ ] = another dose, or the depositor's remark.

SMILES	NSD2 HMT inh	CASP6 VEID inh	ALR inh	Env fusion inh	F508del corr	PglD inh	Alpha artifact
COCCCn1c(N)c(C(=O)OCCOC)c2nc3ccccc3nc21	73*	x	x	x	x	-2	-3%
COc1ccc(CC2C(=O)N(c3ccccc3)C(=O)N(c3ccccc3)C2=O)c(OC)c1	-2	x	9	-12	x	1	x
CCC(C)N1C(=O)/C(=C\c2ccc(N3CCCCCC3)cc2)C(=O)NC1=S (centres undefined)	8	x	9	-152	x	x	x
N#Cc1cccc(-c2ccc([C@H]3[C@H]4CN(C(=O)Cc5ccccc5)CCCCN4[C@H]3CO)cc2)c1	x	3	x	x	-3	-1	x
Cc1ccc(N2C(=O)NC(=O)/C(=C/c3ccc(OC(=O)c4cccs4)cc3)C2=O)cc1	127*	x	13	-59	x	3	-4%
CC(=O)N(C)C1=Nc2ccc(Cl)cc2C(c2ccccc2)=[N+]([O-])C1	54*	-4	x	-10	0	2	-2%
O=C(Cc1ccccn1)N1CCCCN2[C@@H](CO)[C@H](c3ccc(-c4ccccc4)cc3)[C@@H]2C1	x	-2	x	x	1	2	x
CCNCCNc1ccc([N+](=O)[O-])c2cccnc12	100*	-4	-13	-17	5	2	-4%
COCCN1C(=O)/C(=C/c2c(OC)cc(OC)cc2OC)C(=O)N(c2ccccc2)C1=O	52*	-2	x	3	0	6	-1%
CN1CCN(c2ccc(N)cc2Cl)CC1	77*	-42	90*	0	-6	x	-14%
C[C@H]1CN([C@@H](C)CO)C(=O)CCCn2cc(nn2)CO[C@@H]1CN(C)C(=O)Oc1ccc2ccccc2c1	x	-2	x	-8[16.7 µM]	-2	-3	x
O=C(O)[C@H]1[C@H](CO)[C@H]2Cn3c(ccc(-c4ccncc4)c3=O)[C@@H]1N2C(=O)C1CCC1	x	1	x	x	1	-3	x
O=C(O)C[C@@H]1CC[C@H]2NC[C@H](O)COC[C@@H]2O1	x	3	x	-11[16.7 µM]	-2	1	x
O=C(NN=Cc1ccc(N(CCCl)CCCl)cc1)c1cccnc1	0	-3	x	-15	6	1	x
CCOC(=O)c1c(NS(=O)(=O)c2ccccc2)n(CCCOC)c2nc3ccccc3nc12	68*	x	23	x	x	x	5%
C[C@]12CC[C@H]3[C@@H](CCC4=CC(=O)CC[C@@H]43)[C@@H]1CC[C@@H]2O	x	2	x	x	-1	-2	x
O=C(Cc1ccncc1)N1CCCCN2[C@H](CO)[C@H](c3ccc(C#Cc4ccccc4F)cc3)[C@H]2C1	x	2	x	x	1	1	x
COc1ccc(N2C(=O)NC(=O)/C(=C/c3cccc(OC(=O)c4cccs4)c3)C2=O)cc1Cl	40	5	7	-1	-2	x	x
CN1CCN(c2ccc(Cl)cc2N)CC1	7	-12	10	11	-2	x	x
